Screen size: about 350,000 compounds; about 700 (0.2%) were called active. The full list was thinned out, with actives kept by preference. Values without a mark were called inactive. Calls come from the whole dose curve; as a rule, active = well fitted inhibition curve with a large enough effect; inconclusive = small, poorly fitted or top-dose-only effect; inactive = flat fitted curve, though single readings scatter.
The compounds below were run against RecQ-like DNA helicase BLM (Homo sapiens) (UniProt P54132) (assay: qHTS Assay for Inhibitors of Bloom's syndrome helicase (BLM)). Conditions: recombinant BLM DNA unwinding, fluorescence dequenching; series mostly up to 56.1 µM; activity change, negative = inhibition: at the top concentration.
RecQ-like DNA helicase BLM (Homo sapiens), sequence (P54132 whole entry, looked up): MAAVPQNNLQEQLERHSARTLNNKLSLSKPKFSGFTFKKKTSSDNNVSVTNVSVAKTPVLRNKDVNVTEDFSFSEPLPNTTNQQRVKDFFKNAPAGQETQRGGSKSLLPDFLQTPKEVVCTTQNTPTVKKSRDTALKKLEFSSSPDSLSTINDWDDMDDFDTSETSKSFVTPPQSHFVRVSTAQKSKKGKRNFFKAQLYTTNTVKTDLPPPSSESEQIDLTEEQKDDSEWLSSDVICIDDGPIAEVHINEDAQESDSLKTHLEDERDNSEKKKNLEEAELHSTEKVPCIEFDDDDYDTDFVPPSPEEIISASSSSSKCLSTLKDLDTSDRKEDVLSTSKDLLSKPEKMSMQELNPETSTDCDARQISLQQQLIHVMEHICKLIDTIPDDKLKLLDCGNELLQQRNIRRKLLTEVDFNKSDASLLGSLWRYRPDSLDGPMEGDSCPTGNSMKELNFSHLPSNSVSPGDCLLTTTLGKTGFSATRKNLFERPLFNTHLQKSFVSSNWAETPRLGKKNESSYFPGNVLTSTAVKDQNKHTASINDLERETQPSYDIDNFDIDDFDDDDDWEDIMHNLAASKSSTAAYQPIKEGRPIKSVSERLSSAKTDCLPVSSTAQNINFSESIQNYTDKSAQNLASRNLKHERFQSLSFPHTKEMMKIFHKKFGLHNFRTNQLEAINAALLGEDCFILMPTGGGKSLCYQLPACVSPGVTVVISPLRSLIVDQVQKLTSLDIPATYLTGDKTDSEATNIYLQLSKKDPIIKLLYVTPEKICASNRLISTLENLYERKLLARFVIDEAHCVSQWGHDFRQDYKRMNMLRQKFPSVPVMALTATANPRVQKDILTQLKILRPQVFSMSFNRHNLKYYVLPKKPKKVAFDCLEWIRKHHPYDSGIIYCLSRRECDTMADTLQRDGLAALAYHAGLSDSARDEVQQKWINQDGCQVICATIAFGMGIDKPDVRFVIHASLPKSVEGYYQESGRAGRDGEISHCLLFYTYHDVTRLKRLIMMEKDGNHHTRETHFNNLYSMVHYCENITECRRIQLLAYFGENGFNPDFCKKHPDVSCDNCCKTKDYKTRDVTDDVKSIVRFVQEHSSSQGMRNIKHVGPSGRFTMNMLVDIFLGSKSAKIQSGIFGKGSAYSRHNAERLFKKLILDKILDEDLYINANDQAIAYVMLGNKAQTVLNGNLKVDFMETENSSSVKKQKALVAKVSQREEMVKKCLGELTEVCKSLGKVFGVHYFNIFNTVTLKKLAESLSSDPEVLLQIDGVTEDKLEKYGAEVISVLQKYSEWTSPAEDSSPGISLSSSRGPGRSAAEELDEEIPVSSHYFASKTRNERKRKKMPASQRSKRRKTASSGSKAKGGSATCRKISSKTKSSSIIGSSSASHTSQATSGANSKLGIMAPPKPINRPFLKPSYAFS
Source text: Survival of cells and the faithful propagation of the genome depend on elaborate mechanisms of detecting and repairing DNA damage. Treatment of advanced cancer relies on radiation therapy or chemotherapy, which kill cancer cells by causing extensive DNA damage. It is often found, that cancer cells develop resistance to therapy through enhanced activity of DNA repair functions; this has led to an increased interest in developing drugs that interfere with DNA repair, which could sensitize cancer cells to conventional therapy.
This validation qHTS assay pertains to human BLM, which is important in resolving abnormal DNA structures formed during replication or homologous recombination. Shutting down the expression of BLM leads to chromosomal instability and higher radiation sensitivity in cultured cells.
The validation assay was a fluorescence quenching based kinetic qHTS for BLM Helicase DNA unwinding. The activity was measured as ATP-dependent separation of a 20-bp DNA duplex extended by 30-nt single-stranded tails (forked duplex). The forked DNA substrate was tagged with rhodamine fluorophore (carboxytetramethyl rhodamine, TAMRA) and BHQ-2 (Black Hole Quencher 2) dark quencher. Strand separation results in an increase in the fluorescence of TAMRA (excitation 525 nm, emission 598 nm). This substrate construct operates in a red-shifted region where very few compound library members have been noted to fluoresce (PubChem AIDs 593 and 594). An additional feature of the assay is the inclusion of 2.5 ug/ml poly (dIdC), to reduce interference by compounds such as DNA intercalators, a major source of false inhibitors.
Ian Hickson, University of Oxford
Opher Gileadi, Structural Genomics Consortium, University of Oxford
Screening Center PI: Austin, C.P.
Screening Center: NIH Chemical Genomics Center [NCGC]
Three uL of reaction buffer (25 mM Tris-HCl (pH 8.0), 5 mM NaCl, 2 mM MgCl2, 1mM DTT, 0.01% Tween- 20, and 2.5 ug/ml poly(dI-dC), including enzyme (50 nM BLM), were dispensed into a 1536-well Greiner black assay plate via solenoid-valve based nanoliter dispensers. Compounds (23 nl each in columns 5-48) and control (23 nl each in column 2 as dose-response) were transferred via a Kalypsys pintool equipped with a 1536-pin array. The plates were incubated for 15 min at room temperature, and then 1 ul of substrates (200 nM DNA and 2 mM ATP, final concentrations) was added to start the reaction. The plate was transferred into a ViewLux high-throughput CCD imager where the reaction progress was measured in a discontinuous kinetic mode (two reads spaced 2 hours apart, with intermediate room temperature incubation of the covered assay plate) by using standard red-fluorescence optics (excitation filter 525 nm, emission filter 598 nm). Enzyme-free and vehicle (DMSO) controls were included for signal normalization.
In the case of `O=C(c1cnccn1)N1CCC2(CCN(Cc3cc(C(F)(F)F)cc(C(F)(F)F)c3)CC2)CC1`, the “activity change, negative = inhibition” value is reported as -6.6%.
For `COc1cc(OC)cc(-c2nnc(SCC(=O)Nc3ccc(C(=O)O)cc3)s2)c1`, the “activity change, negative = inhibition” value was -4.98%.
For `Cc1ccc(C(=O)O)cc1-c1ccc(/C=C2\SC(=O)N(CC(=O)Nc3ccc4c(c3)OCO4)C2=O)o1`, the Potency was 25.1 µM (active).
For `FC(F)(F)c1ccccc1-c1cc(NCc2ccccc2)ncn1`, the “activity change, negative = inhibition” value was -0.252%.
`CC1CN(C(=O)N2CCC(C(=O)NCc3ccco3)CC2)c2cc(Cl)ccc2O1` (centres undefined) was tested, and the “activity change, negative = inhibition” value was -7.62%.
In the case of `O=C(O)C(c1ccccc1)N1C(=O)/C(=C\c2ccc(-c3cccc(Cl)c3)o2)SC1=S` (centres undefined), the Potency is reported as 22.4 µM (active).
With `O=C(O)c1ccc(/C=C2/SC(=S)N(c3cccc(C(F)(F)F)c3)C2=O)cc1` the “activity change, negative = inhibition” value was -13.8%.
With `Cc1cccc(-c2nc(SCc3ccc(Br)cc3)n3[nH]c(=O)cc3n2)c1` the “activity change, negative = inhibition” value was -2.52%.
With `COc1ccc(NC(=O)CSc2nc(NS(=O)(=O)c3ccc(C)cc3)cc(=O)[nH]2)cc1` the Potency was 22.4 µM (active).
In the case of `CCCS(=O)(=O)c1ncc(Cl)c(C(=O)Nc2scc(-c3ccccc3)c2C(=O)OCC)n1`, the “activity change, negative = inhibition” value is reported as 0.746%.
`CC/C=C\C/C=C\C/C=C\C/C=C\C/C=C\C/C=C\CCC(=O)NCCc1ccc(O)c(O)c1` was tested, and the “activity change, negative = inhibition” value was -0.801%.
`COc1ccc(NC(=O)CSc2nc(N)c(-c3ccccc3)c(=O)[nH]2)cc1` was tested, and the “activity change, negative = inhibition” value was -0.862%.
With `Oc1ccc(Cl)c2c1CCC2` the “activity change, negative = inhibition” value was -5.49%.
`COC(=O)C1(C)C=CCN1C(=O)c1ccccc1` (centres undefined) was tested, and the “activity change, negative = inhibition” value was -5.29%.
For `Cc1cccc(CNc2ccnc(-c3cccnc3)n2)c1`, the “activity change, negative = inhibition” value was -2.36%.
`COC1C[C@@H](O[C@@H]2C(C)C(=O)OC(C)C(C)C(O)C(C)C(=O)[C@@]3(CO3)CC(C)C(OC3OC(C)CC(N(C)C)C3O)C2C)OC(C)[C@@H]1O` (some centres undefined) was tested, and the “activity change, negative = inhibition” value was -4.86%.
`O=C(c1cc2c(s1)CCC2)N1CCN(c2ccccc2)CC1` was tested, and the Potency was 12.6 µM (active).
In the case of `CCOC(=O)c1c(N)n(-c2cccc(C)c2C)c2nc3ccccc3nc12`, the “activity change, negative = inhibition” value is reported as -6.93%.
With `COC(=O)[C@@H]1C[C@@]2(O)[C@H](O)[C@H](O)[C@H](O)C[C@H]2N1CC1CCCCC1` the “activity change, negative = inhibition” value was -8.47%.
With `O=C(c1cnccn1)N1CCC2(CCCN(Cc3ccccc3)C2)CC1` the “activity change, negative = inhibition” value was 4.7%.
For `Cn1c2ccccc2c(=O)c2c(=O)n(Cc3ccco3)c(COc3ccccc3)nc21`, the Potency was 8.91 µM (active).
With `C=C(C)CNC(=S)N/N=C/c1ccccc1OCC(=O)O` the “activity change, negative = inhibition” value was 2.68%.
For `O=c1cc2nc(-c3ccccc3)nc(SCCOc3ccc(Cl)cc3)n2[nH]1`, the “activity change, negative = inhibition” value was -17.2%.
In the case of `COc1ccc(S(=O)(=O)c2c(Nc3cccc(Cl)c3)sc(C(=O)c3ccccc3)c2N)cc1`, the Potency is reported as “inactive”.
For `O=C(NCCSc1ccccc1)c1ccco1`, the “activity change, negative = inhibition” value was -7.71%.
With `Cn1c(N)c(C(=O)COC(=O)c2cc(C(F)(F)F)nc3c(C(F)(F)F)cccc23)c(=O)n(C)c1=O` the “activity change, negative = inhibition” value was -3.53%.
In the case of `O=C(NCc1ccccn1)c1ccc2nc(-c3ccco3)c(-c3ccco3)nc2c1`, the Potency is reported as 8.91 µM (active).
`CCc1nc(-c2cc(S(=O)(=O)N3CCN(c4ccc(OC)cc4)CC3)ccc2OC)no1` was tested, and the “activity change, negative = inhibition” value was -13.5%.
`COc1ccc(S(=O)(=O)NCC(c2ccc(N(C)C)cc2)N2CCc3ccccc32)cc1OC` (centres undefined) was tested, and the “activity change, negative = inhibition” value was -10.6%.

— PubChem BioAssay AID2528 (National Center for Advancing Translational Sciences (NCATS), 2010)
Note: nearly all actives have a fitted effect of over 35% in size.
Potency is the fitted concentration of half-maximal effect.
